High-throughput results deposited in PubChem by National Center for Advancing Translational Sciences (NCATS).
HT1080 IDH1KD tx – HT-1080 IDH1 knockdown cell toxicity (counter line); HT-1080 IDH1 knockdown viability, ATP luminescence, 48 h; Potency, µM (titrated, usually from 46.1 µM), inactives show top-dose activity, negative = toxicity, hits mostly cytotoxic; 360,000 tested, 2% active;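 further: 0% = DMSO wells and -100% = cell-free medium wells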
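After a 2 h attachment period, IDH1KD HT-1080 cells took pin-transferred compound for 48 h at 37 °C; ATP-based luminescence after 10 min room-temperature reagent incubation reported viability.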
HepG2 tox – counter-screen for TGF-b inhibitors: cytotoxicity in HepG2 cells; Potency, µM (series often up to 46.1 µM), inactives show top-dose activity change, negative = cytotoxicity, hits mostly cytotoxic; HepG2 CAGA-GFP viability, ATP luminescence, 18 h; 410,000 tested, 0.76% active
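HepG2 CAGA-GFP cells (1000/well, DMEM with 1% FBS) received compound, then TGF-beta at 500 pg/mL final, and were incubated 18 hours at 37 degrees C. Viability was read by CellTiter-Glo luminescence. Media-only wells were set as complete cell-killing and DMSO as no toxicity.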
HT1080-NT tox – kills 2HG-producing HT-1080-NT fibrosarcoma cells | AID 686970 | 360,000 tested, 1.6% active | Potency, µM (series often up to 46.1 µM), without a hit: at the highest dose activity, negative = less viability, most hits filed as cytotoxic | HT-1080-NT fibrosarcoma viability, CellTiter-Glo ATP luminescence, 48 h;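 further: NT is the 2HG producing partner of a matched IDH1 knockdown line; 0% = DMSO-treated cells and -100% = media-only wells without cells; nearly all actives have a fitted effect of over 55% in size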
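HT-1080-NT fibrosarcoma cells (2HG-overproducing), 750 cells/well in RPMI with 5% FBS, dosed after 2 h and incubated 48 h at 37C. CellTiter-Glo luminescence normalized to DMSO and no-cell wells; concentration-response curves fitted and classed.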
ATXN2 expr inh – reduces ATXN2 reporter expression in HEK-293 cells; HEK-293 ATXN2-luciferase reporter, luminescence, 24 h; Potency, µM (series often up to 57 µM), inactives show top-dose activity change, negative = inhibition, hits mostly inhibitors; 360,000 tested, 0.72% active; AID 1745845; further: on the % scale 0 is the no-effect control and ±100 the full control effect; nearly all actives have a fitted effect of over 55% in size
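ATXN2-luciferase reporter cells (luciferase flanked by upstream and downstream ATXN2 gene portions) were treated 24 h at 37 °C with compounds at up to 57 uM. SteadyGlo luminescence gave expression; GF-AFC fluorescence gave viability.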
S2 tox – cell viability loss in ATXN counter-screen; Potency, µM (highest dose often 56.7 µM), actives largely listed as cytotoxic; S2 cells (HEK-293 line with an ATXN2-luciferase reporter) viability, CellTiter-Fluor protease fluorescence, 24 h; AID 651635; 400,000 tested, 0.49% active; further: nearly all actives have a fitted effect of over 40% in size
TGFb inhibitor – TGF-b pathway inhibition; Potency, µM (top dose mostly 46.1 µM), for the others: at the top dose activity, negative = inhibition, usual class: inhibitors; HepG2 CAGA-GFP TGF-b/SMAD3 reporter, GFP fluorescence, 18 h; TGF-beta stimulated, 500 pg/mL final; 410,000 tested, 1.2% active; further: on the % scale 0 is the no-effect control and ±100 the full control effect; nearly all actives have a fitted effect of over 65% in size
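Read-out: total well GFP (ex488/em500-530) summed from mean per-cell fluorescence. Cells: HEPG2 CAGA-GFP, 1% FBS DMEM, 18 h at 37 degrees C with 500 pg/mL final TGF-beta. Unstimulated wells served as the full-inhibition control; stimulated DMSO wells = 0%.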
* = called active by the depositor; [ ] = dose if it differs, or a comment. Hits are enriched below; roughly 3.8% of the tested compounds scored in any of these assays. The call rests on the fitted dose curve; in most records, active means well fitted curve in the direction sought with a large enough effect; inconclusive means small, poorly fitted or top-dose-only effect, or another doubt; inactive means no such curve, though single readings can be large; an effect the other way counts as inactive or inconclusive. Potency means the concentration at half of the fitted maximal effect.

Screening COc1ccc(Cl)cc1-c1cc(C(=O)NCc2cc(C(F)(F)F)cc(C(F)(F)F)c2)[nH]n1 returned HT1080 IDH1KD tx inconclusive, HepG2 tox -46%, HT1080-NT tox 21µM*, ATXN2 expr inh -13%, S2 tox inactive and TGFb inhibitor -23%.
Screening Cc1ccc(C)c(-n2c3nc(=O)[nH]c(=O)c-3cc3cc([N+](=O)[O-])ccc32)c1 returned HT1080 IDH1KD tx 5.2µM*, HepG2 tox -70%, HT1080-NT tox 6.5µM*, ATXN2 expr inh inconclusive, S2 tox inconclusive and TGFb inhibitor inconclusive.
COc1ccc(N2CCN(C(=O)c3cc(NC(C)=O)c4c(c3)ncn4CCc3ccccn3)CC2)cc1 was read as S2 tox inactive.
COc1cc(C(=O)N/N=C(\C)c2ccc3c(c2)OCO3)cc(OC)c1OC was read as HT1080 IDH1KD tx 3.7µM*, HepG2 tox -1%, HT1080-NT tox 2.1µM*, ATXN2 expr inh -38%[11.3 µM], S2 tox inconclusive and TGFb inhibitor inconclusive.
O=C(Nc1ccc2nc(-c3cccs3)c(-c3cccs3)nc2c1)N1CCCCC1 was read as HepG2 tox 6% and TGFb inhibitor 2%.
Screening CN(C)CCn1c(NC(=O)c2ccc(Cl)cc2)nc2ccccc21 returned HT1080 IDH1KD tx 11µM*, HepG2 tox -4%, HT1080-NT tox inconclusive, ATXN2 expr inh 9%, S2 tox inactive and TGFb inhibitor -10%.
Screening CSc1cccc(NC(=O)c2ccc(CN3CCc4ccccc4C3)cc2)c1 returned HT1080 IDH1KD tx inconclusive, HepG2 tox -17%, HT1080-NT tox -27%, ATXN2 expr inh inconclusive, S2 tox inactive and TGFb inhibitor 0%.
`O=C(NC1CCCCC1)C(CCc1ccccc1)N1CCc2ccccc2C1` (stereo not given) gave HT1080 IDH1KD tx inconclusive, HepG2 tox -12%, HT1080-NT tox inconclusive, ATXN2 expr inh 13%, S2 tox inactive and TGFb inhibitor 10µM*.
CCOc1ccc(NC(=O)CCS(=O)(=O)c2cccc3nonc23)cc1 was read as HepG2 tox -1%, ATXN2 expr inh -4%, S2 tox inactive and TGFb inhibitor -10%.
For CCOC(=O)Cc1csc(NC(=O)CCS(=O)(=O)Cc2ccccc2)n1 the results were HT1080 IDH1KD tx 10µM*, HepG2 tox 1%, HT1080-NT tox inconclusive, ATXN2 expr inh 61%, S2 tox inactive and TGFb inhibitor -4%.
`C=CCN1C(=O)C(CC(=O)Nc2ccc(OCCC)cc2)N(CCCN2CCN(Cc3ccccc3)CC2)C1=S` (stereo not given) gave HT1080 IDH1KD tx 16µM*, HepG2 tox -93%, HT1080-NT tox 16µM*, ATXN2 expr inh inconclusive, S2 tox inconclusive and TGFb inhibitor inconclusive.
Screening COc1ccccc1N=c1oc2cc(O)ccc2cc1C(N)=O returned HT1080 IDH1KD tx inconclusive, HepG2 tox 10µM*, HT1080-NT tox 23µM*, ATXN2 expr inh -5% and TGFb inhibitor 24%.
O=C(Nc1cccc(F)c1)N1CCc2nc(NCc3cccc(Oc4ccccc4)c3)ncc2C1 was read as HT1080 IDH1KD tx inconclusive, HepG2 tox -15%, HT1080-NT tox 23µM*, ATXN2 expr inh 0%, S2 tox inconclusive and TGFb inhibitor inconclusive.
Screening COC(=O)C1CCCCN1Cc1ccc2c(c1)CN(C(=O)c1ccc(C)s1)CCO2 (stereo not given) returned S2 tox inactive.
For CC(C)c1cccc(-c2csc(C(C)(O)c3cccc(F)c3)n2)c1 (stereo not given) the results were HT1080 IDH1KD tx inconclusive, HepG2 tox 16µM*, HT1080-NT tox -5%, ATXN2 expr inh -8%, S2 tox inconclusive and TGFb inhibitor inconclusive.
`CCOc1ccc(NC(=O)c2cc3ccccc3cc2O)cc1` gave HT1080 IDH1KD tx 2%, HepG2 tox -2%, HT1080-NT tox 6% and TGFb inhibitor -6%.
Screening CCCCc1ccc(NC(=O)CSc2nc(=O)n(CCN(C)C)c3c2CCC3)cc1 returned HT1080 IDH1KD tx 15µM*, HepG2 tox -84%, HT1080-NT tox 21µM*, ATXN2 expr inh -12%, S2 tox inconclusive and TGFb inhibitor inconclusive.
`CCN(CC)/[N+]([O-])=N/OCOC(=O)C(C)c1ccc2cc(OC(C)=O)ccc2c1` (stereo not given) gave HepG2 tox -1% and TGFb inhibitor 4%.
CCN1CCCC1CNC(=O)c1cnn(-c2nccc(-c3ccccc3F)n2)c1C (stereo not given) was read as S2 tox inactive.
Screening COc1ccccc1NC(=O)CSc1nnc(NC(=O)Nc2ccc(C)cc2)s1 returned HepG2 tox -54% and TGFb inhibitor 5.6µM*.
`COc1ccc(NC(=O)c2sccc2SCc2cccc(C(F)(F)F)c2)cc1` gave HT1080 IDH1KD tx 8.9µM*, HepG2 tox -29%, HT1080-NT tox inconclusive, ATXN2 expr inh 5%, S2 tox inactive and TGFb inhibitor inconclusive.
For COc1ccc(-c2cc(-c3nc4ccccn4c3NCc3ccccc3)ccc2OC)cc1 the results were HT1080 IDH1KD tx inconclusive, HepG2 tox -15%, HT1080-NT tox inconclusive, ATXN2 expr inh 4µM*, S2 tox 7.9µM* and TGFb inhibitor inconclusive.
`COc1ccc(S(=O)(=O)Nc2cccc3cccnc23)cc1` gave HepG2 tox -33% and TGFb inhibitor 7.1µM*.
For Oc1cccc(-c2sc3ccccc3c2-c2ccc(OCCN3CCCCC3)cc2)c1 the results were HT1080 IDH1KD tx 12µM*, HT1080-NT tox 21µM*, ATXN2 expr inh inconclusive and S2 tox inconclusive.
`CC1(C)Cc2c(cnn2-c2ccccc2)C(=O)/C1=N\NC(=O)c1ccccc1N` gave HT1080 IDH1KD tx 7%, HepG2 tox -5%, HT1080-NT tox inconclusive, ATXN2 expr inh 0%, S2 tox inactive and TGFb inhibitor -20%.
For Cc1ccc(S(=O)(=O)N2CCCCC2CCNC(=O)C(=O)NCc2ccncc2)cc1 (stereo not given) the results were HT1080 IDH1KD tx -11%, HepG2 tox -8%, HT1080-NT tox 2%, ATXN2 expr inh -11%, S2 tox inactive and TGFb inhibitor -17%.
